{
  "source": "PubChem BioAssay (Tox21)",
  "note": "A number with no mark means an inactive call. Active and inactive are the calls of the source. Calls come from the whole dose curve; as a rule, active = well fitted curve in the direction sought with a large enough effect in the repeat runs; inconclusive = weak or mixed curves; inactive = flat fitted curve, though single readings scatter. % is set by controls: 0 for no effect and ±100 for the full control effect.",
  "data": [
    {"assay": "qHTS assay to test for compound auto fluorescence at 535 nm (green) in HepG2 cells (AID 720675)", "conditions": "green autofluorescence 485/535 nm, 1 h; series mostly up to 91.3 µM", "values": [
      {"smiles": "N#Cc1c(Cl)cccc1Cl", "outcome": "inactive"},
      {"smiles": "CCC(C)n1c(=O)[nH]c(C)c(Br)c1=O", "note": "(stereo not given)", "outcome": "inactive"},
      {"smiles": "CCC(=O)c1ccccc1", "outcome": "inactive"},
      {"smiles": "CCOC(=O)N(C)C(=O)CSP(=S)(OCC)OCC", "outcome": "inactive"},
      {"smiles": "CCC1(c2ccccc2)C(=O)NC(=O)NC1=O", "outcome": "inactive"},
      {"smiles": "ClC(Br)Br", "outcome": "inactive"},
      {"smiles": "CCNc1nc(NC(C)C)nc(OC)n1", "outcome": "inactive"},
      {"smiles": "O=S(=O)(O)C(F)(F)C(F)(F)C(F)(F)C(F)(F)C(F)(F)C(F)(F)F", "outcome": "inactive"},
      {"smiles": "O=CNC(N1CCN(C(NC=O)C(Cl)(Cl)Cl)CC1)C(Cl)(Cl)Cl", "note": "(stereo not given)", "outcome": "inactive"},
      {"smiles": "C=C(C)CN(CC)c1c([N+](=O)[O-])cc(C(F)(F)F)cc1[N+](=O)[O-]", "outcome": "inactive"},
      {"smiles": "CCC1(c2ccccc2)C(=O)N=C(O)NC1=O", "note": "(stereo not given)", "outcome": "inactive"},
      {"smiles": "COP(N)(=S)Oc1ccccc1C(=O)OC(C)C", "note": "(stereo not given)", "outcome": "inactive"},
      {"smiles": "CN1C[C@@H](NS(=O)(=O)N(C)C)C[C@@H]2c3cccc4c3c(cn4C)C[C@H]21", "outcome": "inactive"},
      {"smiles": "CCOP(=S)(Oc1cnc(C(C)(C)C)nc1)OC(C)C", "note": "(stereo not given)", "outcome": "inactive"},
      {"smiles": "Clc1cccc(N2CCNCC2)c1", "outcome": "inactive"},
      {"smiles": "CC(C)CP(=S)(S)CC(C)C", "outcome": "inactive"},
      {"smiles": "Cc1cc(C)nc(Nc2ccccc2)n1", "outcome": "inactive"},
      {"smiles": "CN(N=O)C(N)=O", "outcome": "inactive"},
      {"smiles": "N#CC(Cl)(Cl)Cl", "outcome": "inactive"},
      {"smiles": "C#C[C@]1(O)C=C[C@H]2[C@@H]3CCC4=CC(=O)CC[C@@H]4[C@H]3CC[C@@]21CC", "outcome": "inactive"},
      {"smiles": "Nc1ccccc1Cl", "outcome": "inactive"},
      {"smiles": "Cc1cccc(C#N)c1", "outcome": "inactive"},
      {"smiles": "CN1CCC(O)(c2ccc(F)cc2)C(C(=O)c2ccc(F)cc2)C1", "note": "(stereo not given)", "outcome": "inactive"},
      {"smiles": "ClCC(Cl)(Cl)Cl", "outcome": "inactive"},
      {"smiles": "CCC/C(=N\\OCC)C1=C(O)CC(CC(C)SCC)CC1=O", "note": "(stereo not given)", "outcome": "inactive"},
      {"smiles": "Cc1cnc[nH]1", "outcome": "inactive"},
      {"smiles": "[O]=[Cd]", "outcome": "inactive"},
      {"smiles": "CCOC(=O)NC(=S)Nc1ccccc1NC(=S)NC(=O)OCC", "outcome": "inactive"},
      {"smiles": "C=C(C)[C@@H]1CC=C(C=O)CC1", "outcome": "inactive"},
      {"smiles": "O=C(N[C@H]1CN2CCC1CC2)c1cc2ccoc2cn1", "outcome": "inactive"},
      {"smiles": "CNC(=O)O/N=C(\\C)SC", "outcome": "inactive"},
      {"smiles": "O=NN1CCN(N=O)CC1", "outcome": "inactive"},
      {"smiles": "C[C@@H]1CN(C2CCC(C#N)(c3ccc(F)cc3)CC2)CC[C@]1(C(=O)O)c1ccccc1", "note": "(stereo not given in full)", "fluorescence, % of fluorescein control": "-0.0057% [at 18.6 µM]"},
      {"smiles": "CCS(=O)(=O)CCSP(=O)(OC)OC", "outcome": "inactive"},
      {"smiles": "CC(CC(C#N)(c1ccccc1)c1ccccc1)N(C)C", "note": "(stereo not given)", "outcome": "inactive"}
    ]},
    {"assay": "qHTS assay to test for compound auto fluorescence at 460 nm (blue) in HEK293 cells (AID 720678)", "conditions": "blue autofluorescence 405/460 nm; series mostly up to 91.3 µM", "procedure,_shortened": "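Cells were seeded and left to adhere for 4-5 hr at 37C. Compounds were then pin-transferred. After an overnight incubation at 37C under 5% CO2, intrinsic fluorescence at 405/460 nm was measured and referenced to triamterene.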", "values": [
      {"smiles": "N#Cc1c(Cl)cccc1Cl", "outcome": "inactive"},
      {"smiles": "CCC(C)n1c(=O)[nH]c(C)c(Br)c1=O", "note": "(stereo not given)", "outcome": "inactive"},
      {"smiles": "CCC(=O)c1ccccc1", "outcome": "inactive"},
      {"smiles": "CCOC(=O)N(C)C(=O)CSP(=S)(OCC)OCC", "outcome": "inactive"},
      {"smiles": "CCC1(c2ccccc2)C(=O)NC(=O)NC1=O", "outcome": "inactive"},
      {"smiles": "ClC(Br)Br", "outcome": "inactive"},
      {"smiles": "CCNc1nc(NC(C)C)nc(OC)n1", "outcome": "inactive"},
      {"smiles": "O=S(=O)(O)C(F)(F)C(F)(F)C(F)(F)C(F)(F)C(F)(F)C(F)(F)F", "outcome": "inactive"},
      {"smiles": "O=CNC(N1CCN(C(NC=O)C(Cl)(Cl)Cl)CC1)C(Cl)(Cl)Cl", "note": "(stereo not given)", "outcome": "inactive"},
      {"smiles": "C=C(C)CN(CC)c1c([N+](=O)[O-])cc(C(F)(F)F)cc1[N+](=O)[O-]", "outcome": "inactive"},
      {"smiles": "CCC1(c2ccccc2)C(=O)N=C(O)NC1=O", "note": "(stereo not given)", "outcome": "inactive"},
      {"smiles": "COP(N)(=S)Oc1ccccc1C(=O)OC(C)C", "note": "(stereo not given)", "outcome": "inactive"},
      {"smiles": "CN1C[C@@H](NS(=O)(=O)N(C)C)C[C@@H]2c3cccc4c3c(cn4C)C[C@H]21", "outcome": "inactive"},
      {"smiles": "CCOP(=S)(Oc1cnc(C(C)(C)C)nc1)OC(C)C", "note": "(stereo not given)", "outcome": "inactive"},
      {"smiles": "Clc1cccc(N2CCNCC2)c1", "outcome": "inactive"},
      {"smiles": "CC(C)CP(=S)(S)CC(C)C", "outcome": "inactive"},
      {"smiles": "Cc1cc(C)nc(Nc2ccccc2)n1", "outcome": "inactive"},
      {"smiles": "CN(N=O)C(N)=O", "outcome": "inactive"},
      {"smiles": "N#CC(Cl)(Cl)Cl", "outcome": "inactive"},
      {"smiles": "C#C[C@]1(O)C=C[C@H]2[C@@H]3CCC4=CC(=O)CC[C@@H]4[C@H]3CC[C@@]21CC", "outcome": "inactive"},
      {"smiles": "Nc1ccccc1Cl", "outcome": "inactive"},
      {"smiles": "Cc1cccc(C#N)c1", "outcome": "inactive"},
      {"smiles": "CN1CCC(O)(c2ccc(F)cc2)C(C(=O)c2ccc(F)cc2)C1", "note": "(stereo not given)", "outcome": "inactive"},
      {"smiles": "ClCC(Cl)(Cl)Cl", "outcome": "inactive"},
      {"smiles": "CCC/C(=N\\OCC)C1=C(O)CC(CC(C)SCC)CC1=O", "note": "(stereo not given)", "outcome": "inactive"},
      {"smiles": "Cc1cnc[nH]1", "outcome": "inactive"},
      {"smiles": "[O]=[Cd]", "outcome": "inactive"},
      {"smiles": "CCOC(=O)NC(=S)Nc1ccccc1NC(=S)NC(=O)OCC", "outcome": "inactive"},
      {"smiles": "C=C(C)[C@@H]1CC=C(C=O)CC1", "outcome": "inactive"},
      {"smiles": "O=C(N[C@H]1CN2CCC1CC2)c1cc2ccoc2cn1", "outcome": "inactive"},
      {"smiles": "CNC(=O)O/N=C(\\C)SC", "outcome": "inactive"},
      {"smiles": "O=NN1CCN(N=O)CC1", "outcome": "inactive"},
      {"smiles": "C[C@@H]1CN(C2CCC(C#N)(c3ccc(F)cc3)CC2)CC[C@]1(C(=O)O)c1ccccc1", "note": "(stereo not given in full)", "fluorescence, % of triamterene": "0.0981% [at 18.6 µM]"},
      {"smiles": "CCS(=O)(=O)CCSP(=O)(OC)OC", "outcome": "inactive"},
      {"smiles": "CC(CC(C#N)(c1ccccc1)c1ccccc1)N(C)C", "note": "(stereo not given)", "outcome": "inactive"}
    ]},
    {"assay": "qHTS assay to test for compound auto fluorescence at 590 nm (red) in HEK293 cells (AID 720679)", "conditions": "red autofluorescence 540/590 nm; series mostly up to 91.3 µM", "procedure,_shortened": "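Each well held 2,000 HEK293 cells in medium containing 10% dialyzed FBS. Following 4-5 hr attachment at 37C, 23 nL test compound or DMSO was added; plates sat overnight, and red fluorescence (540/590nm) was recorded.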", "values": [
      {"smiles": "N#Cc1c(Cl)cccc1Cl", "outcome": "inactive"},
      {"smiles": "CCC(C)n1c(=O)[nH]c(C)c(Br)c1=O", "note": "(stereo not given)", "outcome": "inactive"},
      {"smiles": "CCC(=O)c1ccccc1", "outcome": "inactive"},
      {"smiles": "CCOC(=O)N(C)C(=O)CSP(=S)(OCC)OCC", "outcome": "inactive"},
      {"smiles": "CCC1(c2ccccc2)C(=O)NC(=O)NC1=O", "outcome": "inactive"},
      {"smiles": "ClC(Br)Br", "outcome": "inactive"},
      {"smiles": "CCNc1nc(NC(C)C)nc(OC)n1", "outcome": "inactive"},
      {"smiles": "O=S(=O)(O)C(F)(F)C(F)(F)C(F)(F)C(F)(F)C(F)(F)C(F)(F)F", "outcome": "inactive"},
      {"smiles": "O=CNC(N1CCN(C(NC=O)C(Cl)(Cl)Cl)CC1)C(Cl)(Cl)Cl", "note": "(stereo not given)", "outcome": "inactive"},
      {"smiles": "C=C(C)CN(CC)c1c([N+](=O)[O-])cc(C(F)(F)F)cc1[N+](=O)[O-]", "outcome": "inactive"},
      {"smiles": "CCC1(c2ccccc2)C(=O)N=C(O)NC1=O", "note": "(stereo not given)", "outcome": "inactive"},
      {"smiles": "COP(N)(=S)Oc1ccccc1C(=O)OC(C)C", "note": "(stereo not given)", "outcome": "inactive"},
      {"smiles": "CN1C[C@@H](NS(=O)(=O)N(C)C)C[C@@H]2c3cccc4c3c(cn4C)C[C@H]21", "outcome": "inactive"},
      {"smiles": "CCOP(=S)(Oc1cnc(C(C)(C)C)nc1)OC(C)C", "note": "(stereo not given)", "outcome": "inactive"},
      {"smiles": "Clc1cccc(N2CCNCC2)c1", "outcome": "inactive"},
      {"smiles": "CC(C)CP(=S)(S)CC(C)C", "outcome": "inactive"},
      {"smiles": "Cc1cc(C)nc(Nc2ccccc2)n1", "outcome": "inactive"},
      {"smiles": "CN(N=O)C(N)=O", "outcome": "inactive"},
      {"smiles": "N#CC(Cl)(Cl)Cl", "outcome": "inactive"},
      {"smiles": "C#C[C@]1(O)C=C[C@H]2[C@@H]3CCC4=CC(=O)CC[C@@H]4[C@H]3CC[C@@]21CC", "outcome": "inactive"},
      {"smiles": "Nc1ccccc1Cl", "outcome": "inactive"},
      {"smiles": "Cc1cccc(C#N)c1", "outcome": "inactive"},
      {"smiles": "CN1CCC(O)(c2ccc(F)cc2)C(C(=O)c2ccc(F)cc2)C1", "note": "(stereo not given)", "outcome": "inactive"},
      {"smiles": "ClCC(Cl)(Cl)Cl", "outcome": "inactive"},
      {"smiles": "CCC/C(=N\\OCC)C1=C(O)CC(CC(C)SCC)CC1=O", "note": "(stereo not given)", "outcome": "inactive"},
      {"smiles": "Cc1cnc[nH]1", "outcome": "inactive"},
      {"smiles": "[O]=[Cd]", "outcome": "inactive"},
      {"smiles": "CCOC(=O)NC(=S)Nc1ccccc1NC(=S)NC(=O)OCC", "outcome": "inactive"},
      {"smiles": "C=C(C)[C@@H]1CC=C(C=O)CC1", "outcome": "inactive"},
      {"smiles": "O=C(N[C@H]1CN2CCC1CC2)c1cc2ccoc2cn1", "outcome": "inactive"},
      {"smiles": "CNC(=O)O/N=C(\\C)SC", "outcome": "inactive"},
      {"smiles": "O=NN1CCN(N=O)CC1", "outcome": "inactive"},
      {"smiles": "C[C@@H]1CN(C2CCC(C#N)(c3ccc(F)cc3)CC2)CC[C@]1(C(=O)O)c1ccccc1", "note": "(stereo not given in full)", "fluorescence, % of fluorescent control": "0.571% [at 18.6 µM]"},
      {"smiles": "CCS(=O)(=O)CCSP(=O)(OC)OC", "outcome": "inactive"},
      {"smiles": "CC(CC(C#N)(c1ccccc1)c1ccccc1)N(C)C", "note": "(stereo not given)", "outcome": "inactive"}
    ]}
  ]
}
